High-throughput results: PubChem, several laboratories
Neddylation inh = blocks human cullin neddylation; TR-FRET cullin neddylation, biochemical; inhibition, % at 25 µM; 0.58% of 360,000 active; AID 651699; in the data active = inhibition above about 36%
SUMO1 PPI mod = alters human SUMO1 binding to SIM partners; P63165; SUMO1 binding to a labelled peptide, TR-FRET, 1 h; inhibition, % at 20 µM; 0.33% of 360,000 active; in the data active = inhibition above about 37%
Target sequence (P63165 whole entry, looked up): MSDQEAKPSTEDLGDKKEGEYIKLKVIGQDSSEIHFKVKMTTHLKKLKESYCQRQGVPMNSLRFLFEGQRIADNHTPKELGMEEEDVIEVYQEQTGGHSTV
ATG4B inhibitor = blocks human ATG4B protease cleavage of LC3 substrate. 0.51% of 340,000 active. inhibition, % at 8.33 µM. ATG4B cleavage of LC3-PLA2, NBD-HPC fluorescence, 1 h. Q9Y4P1; in the data active = inhibition above about 40%
Target sequence (Q9Y4P1 whole entry, looked up): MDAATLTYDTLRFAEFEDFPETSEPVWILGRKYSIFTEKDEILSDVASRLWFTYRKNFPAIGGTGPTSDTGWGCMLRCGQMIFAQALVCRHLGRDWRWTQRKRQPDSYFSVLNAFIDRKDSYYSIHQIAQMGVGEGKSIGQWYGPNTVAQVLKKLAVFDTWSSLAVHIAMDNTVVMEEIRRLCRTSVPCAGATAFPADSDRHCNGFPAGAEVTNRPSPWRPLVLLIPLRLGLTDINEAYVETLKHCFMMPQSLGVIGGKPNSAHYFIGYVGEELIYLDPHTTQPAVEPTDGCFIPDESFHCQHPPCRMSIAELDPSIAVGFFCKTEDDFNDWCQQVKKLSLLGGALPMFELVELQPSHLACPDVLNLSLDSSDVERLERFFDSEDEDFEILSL
Rin1 Abl inh = inhibitors of human Rin1-Abl protein interaction | inhibition, % at 7.35 µM | AID 588664 | TR-FRET Rin1/Abl binding, biochemical | P00519+Q13671 | 0.4% of 360,000 active; in the data active = inhibition above about 5%, passing the limit was not always enough
ATG4B conf = confirmation of human ATG4B inhibitors; shares compounds with ATG4B inhibitor; ATG4B protease fluorescent substrate cleavage assay; inhibition, % at 8.33 µM; 92% of 320 active; in the data active = inhibition above about 39%
PLA2 ctr = PLA2 (human) inhibition in ATG4B counter-screen; purified PLA2, NBD-C6-HPC fluorescence, 45 min; AID 588402; shares compounds with ATG4B inhibitor; 66% of 1,600 active; inhibition, % at 8.33 µM; in the data active = inhibition above about 50%
Rin1 Abl conf = Rin1-Abl interaction inhibition confirmation. 49% of 1,300 active. inhibition, % at 7.35 µM. shares compounds with Rin1 Abl inh. TR-FRET Rin1-Abl binding, purified proteins
GFP quencher = quenches GFP fluorescence, counter-screen for Rin1-Abl inhibitors; shares compounds with Rin1 Abl inh; inhibitors/quenchers counterscreen; inhibition, % at 6.75 µM; 8.5% of 1,300 active;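 note: ABL1-eGFP fusion protein alone without its partner RIN1-SBP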
GFP quench dose = quenches GFP in dose response, Rin1-Abl counter-screen; shares compounds with Rin1 Abl inh; GFP fluorescence interference/quenching counterscreen; IC50, µM; 230 tested, under 10 active; call rule not given here;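 note: ABL1-eGFP fusion protein alone without its RIN1 binding partner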
Neddyl conf = cullin neddylation inhibition, confirmation. shares compounds with Neddylation inh. TR-FRET cullin neddylation biochemical assay. calls only at 25 µM. 13% of 1,800 active. AID 652217; in the data active = inhibition above about 40%;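 note: neddylation substrate is the cullin 1 ring ligase complex with SKP2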
Numbers stand for hits; . = inactive; / = not tested or not shown; ! = not active in a repeat. Most compounds without a hit are left out; they make up all but 1.7% or so of the library. Cut-off read from the data, not from the text of the source, unless noted: active = inhibition above about 6.5%; inactive = the rest.

SMILES | Neddylation inh | SUMO1 PPI mod | ATG4B inhibitor | Rin1 Abl inh | Rin1 Abl conf | GFP quencher | others
Cc1cccc(N2C(=O)NC(=O)/C(=C\c3cc(C)n(-c4sc5c(c4C#N)CCCC5)c3C)C2=O)c1C | . | 54.3 | . | . | / | /
C=C(C)CC1(CC)C(=O)NC(=S)NC1=O | . | . | . | . | / | /
CC(Cc1ccc(O)cc1)NCC(O)c1ccc(O)c(O)c1 (stereo unspecified) | . | . | / | 14 | 9.3 | .
CC[C@H](OC(C)=O)C(C[C@H](C)N(C)C)(c1ccccc1)c1ccccc1 | . | . | . | 6.8 | 8.4 | .
CCC(C)NC(=O)c1c(N)n(Cc2ccc3c(c2)OCO3)c2nc3ccccc3nc12 (stereo unspecified) | / | 40 | . | 8.5 | . | .
CC(C)C1C(C#N)=C(N)Oc2c1c(=O)oc1ccccc21 (stereo unspecified) | . | . | / | . | / | /
COP(=O)(OC)C(Nc1ccccn1)c1ccccc1 (stereo unspecified) | . | . | . | . | / | /
COc1ccc(-n2nnnc2C(c2cccc(OC)c2OC)N2CCC(n3c(=O)[nH]c4ccccc43)CC2)cc1 (stereo unspecified) | . | . | / | 19 | 16 | .
CCCCn1c(NC(=O)c2ccc(Br)o2)c(C(=O)OCC)c2nc3ccccc3nc21 | / | 45 | . | 7.3 | . | .
CCCCCN1C(=O)c2cc(OC)ccc2[C@@]2(C(=O)OCC)Cc3cc(Cl)ccc3[C@@H]12 | . | . | / | / | / | /
CN(C)C(=O)Oc1ccc2c(c1)O/C(=C\c1cccc([N+](=O)[O-])c1)C2=O | . | . | . | . | / | /
O=c1c2ccc(Cl)cc2[nH]c(=S)n1-c1cccnc1 | . | . | . | . | / | /
CCC(C)NC(=O)c1c(N)n(CCCOC)c2nc3ccccc3nc12 (stereo unspecified) | / | 41 | . | 27 | . | .
COC(=O)C(O)(c1ccc(NC(=O)c2ccccc2)cc1)C(F)(F)F (stereo unspecified) | . | . | . | . | / | /
CCN(CC)C(=O)c1ccc(NC(=O)c2cccc(S(=O)(=O)N3CCN(Cc4ccccc4)CC3)c2)cc1 | . | . | . | . | / | /
COc1cccc(C(c2nnnn2-c2ccc3c(c2)OCCO3)N2CCC(n3c(=O)[nH]c4ccccc43)CC2)c1OC (stereo unspecified) | . | . | / | 20 | 19 | . | GFP quench dose=.
Cn1ncnc2c(=O)n(C)c(=O)nc1-2 | . | . | 86 | 29 | 48 | . | GFP quench dose=.
Clc1ccccc1N1CCN(Cc2ccc3c(c2)OCO3)CC1 | . | . | . | . | / | /
CCC(C)NC(=O)c1c(N)n(CC2CCCO2)c2nc3ccccc3nc12 (stereo unspecified) | / | . | . | 5.7 | . | .
C[C@H]1[C@@H](c2ccccc2)O[C@@H](c2ccccc2Br)N1C | . | . | . | . | / | /
CCN(CC)C(=O)c1ccc(NC(=O)c2cc(S(=O)(=O)N3CCCCCC3)ccc2OC)cc1 | . | . | . | 86 | 90 | . | GFP quench dose=.
CCC(=NCC1CCCO1)c1c(O)n(Cc2ccccc2)c(=O)[nH]c1=O (stereo unspecified) | . | . | . | . | / | /
C=CCN1Cc2ccccc2-n2nncc2C1 | . | . | / | . | / | /
COc1ccc(-n2nnnc2C(C2CC2)N2CCC(n3c(=O)[nH]c4ccccc43)CC2)cc1 (stereo unspecified) | . | . | / | 20 | 24 | . | GFP quench dose=.
O=c1[nH]c2ccccc2n1C1CCN(C(c2nnnn2-c2ccc3c(c2)OCCO3)C2CC2)CC1 (stereo unspecified) | . | . | / | 17 | 20 | . | GFP quench dose=.
SMILES | Neddylation inh | SUMO1 PPI mod | ATG4B inhibitor | Rin1 Abl inh | Rin1 Abl conf | GFP quencher | others
CCCCC(=O)N/N=C/c1c(O)n(Cc2ccco2)c(=O)[nH]c1=O | . | . | . | . | / | /
Nc1c(C(=O)NCCN2CCOCC2)c2nc3ccccc3nc2n1Cc1ccccc1 | / | . | . | . | / | /
CC12CC(c3ccccc3O1)C(C(=O)OCc1ccccc1)C(=O)N2 (stereo unspecified) | . | . | . | . | / | /
CCCN1CCc2cc(O)cc3c2[C@H]1Cc1ccc(O)c(O)c1-3 | / | . | . | 11 | 12 | 8.6
COP(=O)(OC)C(NS(=O)(=O)c1ccccc1)C(Cl)(Cl)Cl (stereo unspecified) | . | . | . | 8.0 | . | .
CCCCCc1nc2c(c(=O)c3ccccc3n2C)c(=O)n1C1CCCCCC1 | . | . | . | . | / | /
CCN(CC)C(=O)c1ccc2c(c1)C1C(Cl)C(Sc3ccccc3[N+](=O)[O-])CC1C(C(=O)O)N2 (stereo unspecified) | . | 65 | . | 6.8 | . | 17
O=C(Nc1ccc(F)cc1)N1Cc2ccccc2-n2nncc2C1 | . | . | / | . | / | /
COC(=O)C1=CCCN(C)C1 | . | . | . | . | / | /
O=c1c2ccccc2nc(CSc2ncnc3nc[nH]c23)n1-c1ccccc1 | . | . | . | 7.6 | . | .
Cc1ccc(-c2nn(Cc3ccccc3)cc2C(=O)O)cc1 | . | . | . | . | / | /
Cc1ccc(N2C(=O)NC(=O)/C(=C/C=C/c3ccco3)C2=O)cc1 | . | . | . | 6.2 | . | .
CC/C(=N\NC(=O)c1ccccc1)c1c(O)n(Cc2ccccc2)c(=O)[nH]c1=O | 39 | . | . | . | / | / | Neddyl conf=.
CN(C)[C@@H]1C(=O)C(C(N)=O)=C(O)[C@@]2(O)C(=O)C3=C(O)c4c(O)cccc4[C@@](C)(O)C3[C@H](O)C12 (stereo partly specified) | . | 59! | . | 19 | . | .
CC(C)(C)C(=O)N1Cc2cc(-c3cccc(F)c3)ccc2-n2nncc2C1 | . | . | / | . | / | /
O=C1C=C2c3ccccc3CC(C(=O)O)C2CC1 (stereo unspecified) | . | . | / | . | / | /
COC(=O)CCCCC1SCC(NC(=O)c2ccccc2)C1Cl (stereo unspecified) | . | . | . | 9.2 | 14 | .
CN(C)C1C(=O)C(C(N)=O)=C(O)C2(O)C(=O)C3=C(O)c4c(O)cccc4C(C)(O)C3CC12 (stereo unspecified) | . | . | . | . | / | /
COc1ccc(-n2nnnc2C(c2ccccc2)N2CCC(n3c(=O)[nH]c4ccccc43)CC2)cc1 (stereo unspecified) | . | . | / | . | / | /
